PubChem BioAssay (EPA / NIEHS)
Active and inactive are the calls of the source. How the source made its calls: active means hit-call score of the fitted dose curve at least 0.9, where 1 is the maximum; inactive means score below 0.9.

Experiments:
[1] = ATG_M_61_CIS: Attagene CIS-FACTORIAL HepG2 Assay for M61 Transcription Factor (Internal Marker) (AID 2282937); conditions: HepG2 Attagene CIS-FACTORIAL M61 internal marker reporter; actives raise or lower the signal
Method in brief: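 Using transiently transfected HepG2 liver cells, reporter transcript levels were assessed 24 h post-dosing by RT-PCR and capillary electrophoresis. Changes in either direction were fitted relative to DMSO controls.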

[2] = ATG_EGR_CIS: Attagene CIS-FACTORIAL HepG2 Assay for human Early Growth Response 1 (EGR1) (AID 2282938); conditions: HepG2 Attagene CIS-FACTORIAL EGR reporter mRNA; actives raise or lower the signal
Method in brief: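 Fluorescent capillary-electrophoresis signal of reporter cDNA fragments serves as read-out. HepG2 cells bear transiently transfected cis-promoter reporter units and are exposed 24 h; gain- or loss-of-signal is fitted against DMSO.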

[3] = ATG_M_19_CIS: Attagene CIS-FACTORIAL HepG2 Assay for M19 Transcription Factor (Internal Marker) (AID 2282939); conditions: HepG2 Attagene CIS-FACTORIAL M19 internal marker reporter; actives raise or lower the signal
Method in brief: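 Background-control endpoint from a multiplexed HepG2 reporter panel. Cells carrying cis-regulated reporter constructs are treated 24 h, then reporter transcripts are amplified, fluorescently labelled and sized by capillary electrophoresis. DMSO defines baseline.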

[4] = ATG_Ets_CIS: Attagene CIS-FACTORIAL HepG2 Assay for human Erythroblast Transformation Specific (ETS) (AID 2282941); conditions: HepG2 ETS cis-reporter transcription, actives raise or lower the signal
Method in brief: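 Cis-regulated reporter mRNA induction in HepG2 (transient transfection), 24 h exposure, RT-PCR plus capillary electrophoresis detection; DMSO serves as negative control and baseline.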

[5] = molecular target: Hepatocyte nuclear factor 3-beta (Homo sapiens) (UniProt Q9Y261); assay: ATG_FoxA2_CIS: Attagene CIS-FACTORIAL HepG2 Assay for human Forkhead box A2 (FOXA2) (AID 2282942); conditions: HepG2 cis-reporter transcription factor activity, 24 h; actives raise or lower the signal
Hepatocyte nuclear factor 3-beta (Homo sapiens), sequence (Q9Y261 whole entry, looked up, the tested form may be a part): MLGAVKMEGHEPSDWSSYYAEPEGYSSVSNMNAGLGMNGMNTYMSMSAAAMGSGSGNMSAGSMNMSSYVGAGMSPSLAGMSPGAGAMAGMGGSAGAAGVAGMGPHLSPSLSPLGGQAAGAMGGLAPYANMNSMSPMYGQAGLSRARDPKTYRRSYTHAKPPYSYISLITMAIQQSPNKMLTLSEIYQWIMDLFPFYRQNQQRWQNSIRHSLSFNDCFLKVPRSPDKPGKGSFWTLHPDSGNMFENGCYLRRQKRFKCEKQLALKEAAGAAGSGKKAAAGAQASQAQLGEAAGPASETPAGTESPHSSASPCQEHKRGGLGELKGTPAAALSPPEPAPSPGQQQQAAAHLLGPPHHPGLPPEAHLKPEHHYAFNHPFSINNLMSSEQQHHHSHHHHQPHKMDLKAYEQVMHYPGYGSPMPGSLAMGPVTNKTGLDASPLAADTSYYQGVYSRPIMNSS
Method in brief: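 Fluorescence signal of reporter cDNA fragments, separated by capillary electrophoresis, reflects endogenous transcription factor activity in transfected HepG2 after 24 h. Both increases and decreases fitted against DMSO.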

[6] = ATG_GATA_CIS: Attagene CIS-FACTORIAL HepG2 Assay for human GATA Binding Protein (AID 2282944); conditions: HepG2 GATA cis-element reporter, Attagene multiplex mRNA; actives raise or lower the signal
Method in brief: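 Endogenous transcription factor activity was captured through cis-promoter-driven reporters in transfected HepG2 cells. After 24 h exposure, reporter transcripts were quantified by RT-PCR with fluorescent capillary electrophoresis, and responses fitted both directions against DMSO.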

[7] = ATG_GLI_CIS: Attagene CIS-FACTORIAL HepG2 Assay for human Zinc Finger Protein GLI1 (AID 2282945); conditions: HepG2, Attagene cis-factorial reporter mRNA, GLI element; actives raise or lower the signal
Method in brief: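 HepG2 cells transiently transfected with cis-promoter multiplexed reporter units report endogenous transcription factor activity. After 24 h chemical exposure, reporter mRNA was quantified by RT-PCR, 6-FAM labelling, HpaI digestion and capillary electrophoresis, with bidirectional fitting against DMSO.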

[8] = molecular target: Bile acid receptor (Homo sapiens) (UniProt Q96RI1); assay: ATG_IR1_CIS: Attagene CIS-FACTORIAL HepG2 Assay for human Nuclear Receptor Subfamily 1 Group H Member 4 (NR1H4), IR1 submotif (AID 2282946); conditions: IR1 reporter transcription, actives raise or lower the signal
Bile acid receptor (Homo sapiens), sequence (Q96RI1 whole entry, looked up): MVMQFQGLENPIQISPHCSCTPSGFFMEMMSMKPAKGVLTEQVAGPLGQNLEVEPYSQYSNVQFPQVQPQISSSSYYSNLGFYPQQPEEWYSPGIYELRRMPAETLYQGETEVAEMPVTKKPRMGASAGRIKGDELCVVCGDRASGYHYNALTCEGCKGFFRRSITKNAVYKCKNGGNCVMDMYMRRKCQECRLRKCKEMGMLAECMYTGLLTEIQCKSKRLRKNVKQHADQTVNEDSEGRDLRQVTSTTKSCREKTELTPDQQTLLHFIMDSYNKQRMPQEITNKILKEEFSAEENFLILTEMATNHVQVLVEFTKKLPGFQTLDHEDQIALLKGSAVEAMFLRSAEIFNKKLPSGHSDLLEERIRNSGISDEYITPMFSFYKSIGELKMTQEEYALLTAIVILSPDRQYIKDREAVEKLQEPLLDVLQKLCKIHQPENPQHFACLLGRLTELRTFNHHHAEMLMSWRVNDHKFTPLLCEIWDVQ
Method in brief: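 Readout: reporter transcript levels by RT-PCR with fluorescent capillary electrophoresis, from HepG2 cells transiently transfected with multiplexed cis-regulated reporters and dosed 24 h. Gain- or loss-of-signal fitted versus DMSO negative control.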

[9] = ATG_GRE_CIS: Attagene CIS-FACTORIAL HepG2 Assay for human Glucocorticoid Response Elements (GRE) (AID 2282947); conditions: HepG2 GRE cis-reporter, Attagene multiplex mRNA; actives raise or lower the signal
Method in brief: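 Cells (HepG2) bearing transfected cis-promoter reporter transcription units were treated with chemical for 24 hours. Reporter mRNA was measured via RT-PCR with capillary electrophoresis, and activity was fitted in both directions relative to DMSO.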

[10] = ATG_ISRE_CIS: Attagene CIS-FACTORIAL HepG2 Assay for human Interferon Regulatory Factor 1 (IRF1) binding to an Interferon-Stimulated Response Element (ISRE) (AID 2282948); conditions: HepG2 ISRE cis-reporter (Attagene), mRNA transcription readout; actives raise or lower the signal
Method in brief: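 Multiplexed mRNA reporter readout in human liver HepG2 cells: cis-element-driven reporters transfected, compound added for 24 h, transcripts amplified, fluorescently labelled and sized by capillary electrophoresis; curve fitting bidirectional against DMSO.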

[11] = ATG_M_32_CIS: Attagene CIS-FACTORIAL HepG2 Assay for M32 Transcription Factor (Internal Marker) (AID 2282949); conditions: HepG2 Attagene cis-factorial M32 reporter, mRNA; actives raise or lower the signal;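 further: background control marker of the multiplexed CIS panel rather than a real target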
Method in brief: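 HepG2 human liver cells transiently transfected with cis-promoter-driven multiple reporter transcription units, dosed 24 h. Reporter mRNA quantified by RT-PCR, FAM-labelled primer extension, HpaI digest and capillary electrophoresis; bidirectional fit versus DMSO baseline.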

[12] = ATG_M_06_CIS: Attagene CIS-FACTORIAL HepG2 Assay for M06 Transcription Factor (Internal Marker) (AID 2282950); conditions: HepG2 Attagene CIS-FACTORIAL M06 internal marker reporter; actives raise or lower the signal
Method in brief: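 Steps: transfect HepG2 with multiplexed cis-element reporter constructs; dose chemical 24 h; extract RNA with DNase treatment; reverse-transcribe, PCR-amplify, 6-FAM label, HpaI digest; separate fragments by capillary electrophoresis. Activity fitted both directions versus DMSO.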

[13] = molecular target: Hypoxia-inducible factor 1-alpha (Homo sapiens) (UniProt Q16665); assay: ATG_HIF1a_CIS: Attagene CIS-FACTORIAL HepG2 Assay for human Hypoxia Inducible Factor 1 (HIF1A) (AID 2282951); conditions: HepG2 Attagene cis-factorial HIF1a reporter transcription; actives raise or lower the signal
Hypoxia-inducible factor 1-alpha (Homo sapiens), sequence (Q16665 whole entry, looked up): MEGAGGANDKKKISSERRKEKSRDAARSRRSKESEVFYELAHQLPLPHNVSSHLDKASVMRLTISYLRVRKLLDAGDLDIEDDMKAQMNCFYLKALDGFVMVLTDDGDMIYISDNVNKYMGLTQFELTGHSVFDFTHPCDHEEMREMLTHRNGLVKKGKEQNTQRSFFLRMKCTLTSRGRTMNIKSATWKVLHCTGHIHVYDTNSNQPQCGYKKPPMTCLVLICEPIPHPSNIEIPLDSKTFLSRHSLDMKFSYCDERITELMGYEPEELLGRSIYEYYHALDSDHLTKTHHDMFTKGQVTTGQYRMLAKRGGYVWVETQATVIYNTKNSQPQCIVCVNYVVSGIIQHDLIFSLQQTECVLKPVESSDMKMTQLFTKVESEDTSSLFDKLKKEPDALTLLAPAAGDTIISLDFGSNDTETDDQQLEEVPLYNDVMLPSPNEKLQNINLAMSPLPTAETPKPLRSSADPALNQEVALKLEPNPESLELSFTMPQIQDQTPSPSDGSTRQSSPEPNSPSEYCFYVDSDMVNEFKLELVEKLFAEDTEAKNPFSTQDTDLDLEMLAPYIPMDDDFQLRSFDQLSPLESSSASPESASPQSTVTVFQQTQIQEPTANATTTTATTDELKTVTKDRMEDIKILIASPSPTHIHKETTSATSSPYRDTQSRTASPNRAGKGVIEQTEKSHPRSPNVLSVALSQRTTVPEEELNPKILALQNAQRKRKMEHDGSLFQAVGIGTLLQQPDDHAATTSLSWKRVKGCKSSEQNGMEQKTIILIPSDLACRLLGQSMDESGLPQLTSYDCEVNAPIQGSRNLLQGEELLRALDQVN
Method in brief: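 Endogenous-TF cis reporter readout, human HepG2 cells, 24 h incubation; mRNA detected via RT-PCR and capillary electrophoresis fluorescence; DMSO-normalised bidirectional fitting.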

[14] = molecular target: Hepatocyte nuclear factor 6 (Homo sapiens) (UniProt Q9UBC0); assay: ATG_HNF6_CIS: Attagene CIS-FACTORIAL HepG2 Assay for human Hepatocyte Nuclear Factor 6 (HNF6) (AID 2282952); conditions: HepG2 Attagene cis-factorial HNF6 reporter transcription; actives raise or lower the signal
Hepatocyte nuclear factor 6 (Homo sapiens), sequence (Q9UBC0 whole entry, looked up): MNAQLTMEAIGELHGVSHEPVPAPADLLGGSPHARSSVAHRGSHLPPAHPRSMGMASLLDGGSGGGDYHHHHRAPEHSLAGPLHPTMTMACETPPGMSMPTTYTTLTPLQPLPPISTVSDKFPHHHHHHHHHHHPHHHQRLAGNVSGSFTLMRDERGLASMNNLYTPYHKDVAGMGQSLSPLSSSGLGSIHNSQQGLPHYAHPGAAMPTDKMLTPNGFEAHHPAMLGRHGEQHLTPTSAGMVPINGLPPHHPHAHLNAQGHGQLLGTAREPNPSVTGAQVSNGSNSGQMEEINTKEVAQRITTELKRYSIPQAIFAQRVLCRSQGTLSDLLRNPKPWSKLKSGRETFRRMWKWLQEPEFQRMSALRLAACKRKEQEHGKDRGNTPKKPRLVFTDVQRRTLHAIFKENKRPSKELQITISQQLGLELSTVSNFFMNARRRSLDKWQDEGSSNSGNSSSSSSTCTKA
Method in brief: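 Endogenous factor activity read in transiently transfected HepG2 via promoter-regulated reporter transcripts. RNA harvested 24 h post-dosing, reverse-transcribed, PCR-amplified, FAM-labelled, HpaI-digested and resolved by capillary electrophoresis; fitted in both directions against DMSO.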

[15] = molecular target: Heat shock factor protein 1 (Homo sapiens) (UniProt Q00613); assay: ATG_HSE_CIS: Attagene CIS-FACTORIAL HepG2 Assay for human Heat Shock Transcription Factor 1 (HSE) (AID 2282953); conditions: HepG2 HSE cis-reporter, Attagene RNA transcription; actives raise or lower the signal
Heat shock factor protein 1 (Homo sapiens), sequence (Q00613 whole entry, looked up, the tested form may be a part): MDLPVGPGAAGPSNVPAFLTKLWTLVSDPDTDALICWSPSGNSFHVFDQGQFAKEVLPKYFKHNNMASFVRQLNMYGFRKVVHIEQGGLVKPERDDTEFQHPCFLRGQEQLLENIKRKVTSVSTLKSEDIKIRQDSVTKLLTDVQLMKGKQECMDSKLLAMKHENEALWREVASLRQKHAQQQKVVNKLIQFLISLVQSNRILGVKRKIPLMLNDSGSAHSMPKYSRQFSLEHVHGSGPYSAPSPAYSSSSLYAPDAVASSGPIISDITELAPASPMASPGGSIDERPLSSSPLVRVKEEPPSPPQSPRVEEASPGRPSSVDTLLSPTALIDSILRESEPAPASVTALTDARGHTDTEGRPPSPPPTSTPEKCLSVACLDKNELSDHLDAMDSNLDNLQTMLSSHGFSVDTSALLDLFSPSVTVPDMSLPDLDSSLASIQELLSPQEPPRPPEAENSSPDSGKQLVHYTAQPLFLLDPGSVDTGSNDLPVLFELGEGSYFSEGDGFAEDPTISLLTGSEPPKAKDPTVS
Method in brief: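 Cells were transfected with cis-element-driven reporter constructs, dosed for 24 h, then total RNA was reverse-transcribed and reporter cDNA amplified, FAM-labelled and digested with HpaI. Fragments were resolved by capillary electrophoresis; gain or loss was fitted against DMSO.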

[16] = ATG_PBREM_CIS: Attagene CIS-FACTORIAL HepG2 Assay for human Phenobarbital-responsive Enhancer Module (PBREM) (AID 2282955); conditions: HepG2 PBREM cis-reporter, Attagene multiplexed transcription; actives raise or lower the signal
Method in brief: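 Readout: reporter mRNA, fluorescent RT-PCR fragments separated by capillary electrophoresis. System: HepG2 transiently transfected with cis-regulated reporter units. Exposure: 24 h. Analysis: bidirectional, DMSO baseline.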

[17] = molecular target: Paired box protein Pax-6 (Homo sapiens) (UniProt P26367); assay: ATG_Pax6_CIS: Attagene CIS-FACTORIAL HepG2 Assay for human Paired Box 6 (PAX6) (AID 2282956); conditions: HepG2 CIS-FACTORIAL PAX6 reporter transcription, RNA readout; actives raise or lower the signal
Paired box protein Pax-6 (Homo sapiens), sequence (P26367 whole entry, looked up): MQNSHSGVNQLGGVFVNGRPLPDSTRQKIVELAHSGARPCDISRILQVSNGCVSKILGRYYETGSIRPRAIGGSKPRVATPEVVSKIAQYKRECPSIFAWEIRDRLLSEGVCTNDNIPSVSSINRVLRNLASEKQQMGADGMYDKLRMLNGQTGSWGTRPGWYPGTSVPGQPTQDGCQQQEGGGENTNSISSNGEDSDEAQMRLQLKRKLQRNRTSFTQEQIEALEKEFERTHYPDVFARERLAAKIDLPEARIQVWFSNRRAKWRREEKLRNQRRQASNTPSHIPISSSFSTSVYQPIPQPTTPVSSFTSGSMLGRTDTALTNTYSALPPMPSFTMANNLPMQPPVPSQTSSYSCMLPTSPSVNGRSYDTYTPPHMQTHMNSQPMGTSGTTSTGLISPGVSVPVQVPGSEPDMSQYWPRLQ
Method in brief: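 Fluorescent RT-PCR products separated by capillary electrophoresis report PAX6-linked promoter mRNA in HepG2 cells 24 h post-dose. Curves fitted bidirectionally, DMSO as negative control.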

[18] = ATG_ERE_CIS: Attagene CIS-FACTORIAL HepG2 Assay for Estrogen Response Element (ERE) (AID 2282940); conditions: HepG2 ERE cis-reporter, Attagene RNA transcript; actives raise or lower the signal
Method in brief: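 Cells used were human hepatoma HepG2, transfected with multiple reporter transcription units under cis-regulatory promoters. Reporter mRNA, read 24 h post-dosing via fluorescent RT-PCR products on capillary electrophoresis, was fitted bidirectionally relative to DMSO.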

[19] = ATG_MRE_CIS: Attagene CIS-FACTORIAL HepG2 Assay for human Metal Responsive Element (MRE) (AID 2282954); conditions: HepG2 MRE cis-reporter transcription, Attagene multiplex; actives raise or lower the signal
Method in brief: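 Cells were transfected with cis-promoter reporter transcription units, then dosed for 24 h. RNA was reverse-transcribed, amplified, fluorescently labelled and resolved by capillary electrophoresis, and activity was fitted in both directions relative to DMSO.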

| SMILES | outcome [1] | outcome [2] | outcome [3] | outcome [4] | outcome [5] | outcome [6] | outcome [7] | outcome [8] | outcome [9] | outcome [10] | outcome [11] | outcome [12] | outcome [13] | outcome [14] | outcome [15] | outcome [16] | outcome [17] | AC50 [18] | outcome [19] | outcome [18] |
| --- | --- | --- | --- | --- | --- | --- | --- | --- | --- | --- | --- | --- | --- | --- | --- | --- | --- | --- | --- | --- |
| CCOC(=O)C(C)Oc1ccc(Oc2nc3ccc(Cl)cc3o2)cc1 (centres undefined) | inactive | inactive | inactive | inactive | inactive | inactive | inactive | inactive | inactive | inactive | inactive | inactive | inactive | inactive | inactive | inactive | inactive | – | – | – |
| S=C([S-])NCCNC(=S)[S-].[Mn+2] | inactive | inactive | inactive | inactive | inactive | inactive | inactive | – | inactive | inactive | inactive | inactive | inactive | inactive | inactive | – | inactive | – | – | – |
| CCCCOC(=O)[C@@H](C)Oc1ccc(Oc2ccc(C(F)(F)F)cn2)cc1 | inactive | inactive | inactive | – | inactive | inactive | – | inactive | inactive | inactive | inactive | inactive | inactive | inactive | inactive | inactive | inactive | 59.1 µM (active) | inactive | – |
| CCOC(=O)COc1cc(-n2ncc(C(F)(F)F)c(C)c2=O)c(F)cc1Cl | inactive | inactive | inactive | – | inactive | inactive | – | – | inactive | inactive | inactive | inactive | inactive | inactive | inactive | inactive | inactive | – | – | inactive |
